Results from PubChem BioAssay AID652180 (National Center for Advancing Translational Sciences (NCATS), 2013).
Results filed as inconclusive are left out. Values without a mark were called inactive. Active and inactive are the calls of the source. The call rests on the fitted dose curve; in most records, active means well fitted inhibition curve with a large enough effect; inconclusive means small, poorly fitted or top-dose-only effect; inactive means no such curve, though single readings can be large or run the other way.

experiment: qHTS Assay for Lipid Storage Modulators: 3T3L1 Assay against Probe and Analogs; settings: 3T3-L1 lipid droplets, BODIPY imaging, oleic acid, 18-24 h; series mostly up to 46.1 µM; activity change, negative = decreased lipid storage: at the top concentration
Method in brief: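 Lipid droplet number and size, plus cell count, were measured by imaging BODIPY- and Hoechst-stained 3T3L1 cells. Compounds (0.46% DMSO final) were co-incubated for 18-24 h with oleic acid, added at 400 uM, to induce droplets. Triacsin C served as control.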

Q: With CCOc1ccc(CCNC(=O)c2ccccn2)cc1OCC as the compound, how does the “activity change, negative = decreased lipid storage” value read?
A: -36%

Q: For CCOc1ccc(CCNC(=O)c2cc3sccc3n2Cc2ccccc2)c(F)c1OCC, which Potency is on record?
A: 526 nM (active)

Q: Which Potency does the source give for CCOc1ccc(CCNC(=O)c2cc3ccccc3n2Cc2ccc(Cl)c(F)c2)cc1OCC here?
A: 18.7 nM (active)

Q: With CCOC(=O)C1CCN(C(=O)C(C)(C)NC(=O)Nc2ccc(CN3CCOCC3)cc2)CC1 as the compound, how does the “activity change, negative = decreased lipid storage” value read?
A: 16.8%

Q: Which “activity change, negative = decreased lipid storage” value does the source give for O=C(Nc1cccc2c1cnn2-c1ccc(F)cc1)c1ccccn1 here?
A: 11.2%

Q: With CCOc1ccc(CCNC(=O)c2cc3sccc3n2C)cc1OCC as the compound, how does the “activity change, negative = decreased lipid storage” value read?
A: -54.4%

Q: With CCOC(=O)C1CCN(C(=O)C(C)(C)NC(=O)Nc2ccc(OC)c(Cl)c2)CC1 as the compound, how does the “activity change, negative = decreased lipid storage” value read?
A: -43.9%

Q: With CC(C)(NC(=O)Nc1ccccc1Cl)C(=O)N1CCC(C(=O)O)CC1 as the compound, how does the “activity change, negative = decreased lipid storage” value read?
A: -34.4%

Q: Which “activity change, negative = decreased lipid storage” value does the source give for O=C(NCCc1ccc2c(c1)OCO2)c1cc2sccc2[nH]1 here?
A: 37.4% [at 38.8 µM]

Q: Which “activity change, negative = decreased lipid storage” value does the source give for O=C(NC1CCCc2c1cnn2-c1ccc(O)cc1)c1ccccn1 (stereo not drawn) here?
A: -19.4%

Q: With Cc1ccc(NC(=O)c2ccc(CN3CCN(C)CC3)cc2)cc1Nc1nc(-c2cccnc2)cs1 as the compound, how does the “activity change, negative = decreased lipid storage” value read?
A: 55.2%

Q: Which “activity change, negative = decreased lipid storage” value does the source give for O=C(NCCc1ccc2c(c1)OCO2)c1cc2sccc2n1Cc1ccccc1 here?
A: -41.2%

Q: With O=C(NC1CCCc2c1cnn2-c1cccc(O)c1)c1ccccn1 (stereo not drawn) as the compound, how does the “activity change, negative = decreased lipid storage” value read?
A: 15.9%
